The source made the active and inactive calls. The calls were made as follows: active = hit-call score of the fitted dose curve at least 0.9, where 1 is the maximum; inactive = score below 0.9.

What all share (details): mRNA level, 48 h; actives raise or lower the signal
Read-out in test [1]: Broad substrate specificity ATP-binding cassette transporter ABCG2 (Homo sapiens) (UniProt Q9UNQ0)
In words: LTEA_HepaRG_ABCG2: Life Technologies and Expression Analysis (LTEA) Assay for ABC Transporter (ABCG2) using HepaRG (AID 2283465). An outline of the steps:
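ABCG2 transcript was quantified by TaqMan qRT-PCR against three housekeeping genes in HepaRG cells. Cells were treated in duplicate for 48 h across an 8-point half-log series up to 100 uM, with 0.5% DMSO vehicle. Gain or loss versus DMSO was fit.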

Read-out in test [2]: ATP-citrate lyase (ACLY), ACLY (gene 47)
In words: LTEA_HepaRG_ACLY: Life Technologies and Expression Analysis (LTEA) Assay for ATP-citrate lyase (ACLY) using HepaRG (AID 2283466). An outline of the steps:
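ACLY mRNA quantified by qRT-PCR on Fluidigm arrays against three housekeeping genes, after 48 h chemical treatment of HepaRG cells (top concentration 100 uM, half-log steps, 0.5% DMSO vehicle). Up- or down-regulation fitted relative to DMSO.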

Read-out in test [3]: Peroxisomal acyl-coenzyme A oxidase 1 (ACOX1) gene, ACOX1 (gene 51)
Put plainly: LTEA_HepaRG_ACOX1: Life Technologies and Expression Analysis (LTEA) Assay for Peroxisomal acyl-coenzyme A oxidase 1 (ACOX1) gene using HepaRG (AID 2283467). An outline of the steps: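 ACOX1 transcript levels were quantified by TaqMan qRT-PCR against three housekeeping genes after 48 h chemical exposure of differentiated human HepaRG cells. Exposure used eight half-log steps topping at 100 uM, 0.5% DMSO vehicle, in duplicate. Bidirectional curve fits were made relative to DMSO.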

Read-out in test [4]: Alkaline Phosphatase, Placental (ALPP) gene, ALPP (gene 250)
In words: LTEA_HepaRG_ALPP: Life Technologies and Expression Analysis (LTEA) Assay for Alkaline Phosphatase, Placental (ALPP) gene using HepaRG (AID 2283468). An outline of the steps:
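qRT-PCR readout of ALPP mRNA (Fluidigm TaqMan), normalized to ACTB/GAPDH/POLR2A, after 48 h chemical exposure of HepaRG cells; 8-point half-log series, top 100 uM, 0.5% DMSO vehicle. Bidirectional curve fit versus DMSO baseline.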

Read-out in test [5]: Bcl-2 (BAD) gene, BAD (gene 572)
In words: LTEA_HepaRG_BAD: Life Technologies and Expression Analysis (LTEA) Assay for Bcl-2 (BAD) gene using HepaRG (AID 2283469). An outline of the steps:
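Read-out: qRT-PCR of BAD mRNA, normalized to three housekeeping genes. Human HepaRG cultures got 48 h chemical exposure in 0.5% DMSO, duplicate eight-point half-log series topping at 100 uM. Gain or loss of signal fitted versus DMSO vehicle.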

Read-out in test [6]: Bcl-2 (BAX) gene, BAX (gene 581)
Put plainly: LTEA_HepaRG_BAX: Life Technologies and Expression Analysis (LTEA) Assay for Bcl-2 (BAX) gene using HepaRG (AID 2283470). An outline of the steps: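 Cells were thawed, plated for 48 h, moved to serum-free induction medium and dosed for 48 h (highest concentration 100 uM, half-log steps, 0.5% DMSO). Total RNA was then analysed for BAX expression by qRT-PCR.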

Read-out in test [7]: adenosine kinase (ADK) gene, ADK (gene 132)
In words: LTEA_HepaRG_ADK: Life Technologies and Expression Analysis (LTEA) Assay for adenosine kinase (ADK) gene using HepaRG (AID 2283471). An outline of the steps:
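Read-out is ADK transcript level measured by qRT-PCR and normalised to three housekeeping genes. Cells are human HepaRG, dosed for 48 h at up to 100 uM in 0.5% DMSO. Gain or loss of signal is fitted against DMSO controls.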

Read-out in test [8]: Alpha-fetoprotein (AFP) gene, AFP (gene 174)
In words: LTEA_HepaRG_AFP: Life Technologies and Expression Analysis (LTEA) Assay for Alpha-fetoprotein (AFP) gene using HepaRG (AID 2283472). An outline of the steps:
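Chemicals were tested on differentiated HepaRG cells for 48 hours at eight concentrations up to 100 uM, with 0.5% DMSO as vehicle. AFP expression was then quantified by qRT-PCR and analyzed for gain or loss relative to DMSO.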

Read-out in a further test: BCL2L11 (gene 10018)
In words: LTEA_HepaRG_BCL2L11: Life Technologies and Expression Analysis (LTEA) Assay for Bcl-2 (BCL2L11) gene using HepaRG (AID 2283473). An outline of the steps: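 HepaRG, 48 h exposure, 8-pt half-log series from 100 uM in 0.5% DMSO, duplicates; qRT-PCR (Fluidigm TaqMan) for BCL2L11, housekeeping-normalized; bidirectional curve fit relative to DMSO baseline.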

Read-out in test [9]: Apolipoprotein A-V (APOA5) gene, APOA5 (gene 116519)
In words: LTEA_HepaRG_APOA5: Life Technologies and Expression Analysis (LTEA) Assay for Apolipoprotein A-V (APOA5) gene using HepaRG (AID 2283474). An outline of the steps: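 HepaRG, 48 h chemical exposure in serum-free induction medium, 8-pt half-log series (top 100 uM), 0.5% DMSO vehicle, duplicates. Readout: APOA5 mRNA by qRT-PCR, housekeeping-normalized; bidirectional fit vs DMSO baseline.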

Read-out in test [10]: Apoptosis regulator Bcl-2 (Homo sapiens) (UniProt P10415)
Put plainly: LTEA_HepaRG_BCL2: Life Technologies and Expression Analysis (LTEA) Assay for Bcl-2 gene using HepaRG (AID 2283475). An outline of the steps: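 Plated human HepaRG cells are exposed to test chemicals for 48 h across eight concentrations from 100 uM downward in half-log steps (0.5% DMSO). BCL2 expression is then measured by qRT-PCR with housekeeping normalisation and fitted bidirectionally against vehicle.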

Read-out in test [11]: Bcl-2 (BID) gene, BID (gene 637)
Put plainly: LTEA_HepaRG_BID: Life Technologies and Expression Analysis (LTEA) Assay for Bcl-2 (BID) gene using HepaRG (AID 2283476). An outline of the steps:
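Cells are plated, cultured 48 h, switched to serum-free induction medium, then dosed 48 h (100 uM top, half-log steps, 0.5% DMSO). RNA is isolated and BID expression read by qRT-PCR.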

Read-out in the next test: Caspase-3 (Homo sapiens) (UniProt P42574)
In words: LTEA_HepaRG_CASP3: Life Technologies and Expression Analysis (LTEA) Assay for cysteine-aspartic acid protease (CASP3) using HepaRG (AID 2283477). An outline of the steps: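 HepaRG, 48 h exposure, 8 conc. (top 100 uM, half-log steps, duplicate), 0.5% DMSO vehicle; qRT-PCR of CASP3 transcript, housekeeping-normalised (ACTB/GAPDH/POLR2A); bidirectional curve fit vs DMSO baseline.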

Read-out in test [12]: Cytochrome P450 (CYP24A1), CYP24A1 (gene 1591)
In words: LTEA_HepaRG_CYP24A1: Life Technologies and Expression Analysis (LTEA) Assay for Cytochrome P450 (CYP24A1) using HepaRG (AID 2283478). An outline of the steps: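 qRT-PCR read-out: CYP24A1 transcript levels normalized to three housekeeping genes, bidirectional curve fits against 0.5% DMSO baseline. Human HepaRG cells treated 48 h with chemicals at eight concentrations from 100 uM in half-log steps.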

Read-out in test [13]: Cytochrome P450 (CYP1A2), CYP1A2 (gene 1544)
In words: LTEA_HepaRG_CYP1A2: Life Technologies and Expression Analysis (LTEA) Assay for Cytochrome P450 (CYP1A2) using HepaRG (AID 2283479). An outline of the steps: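 HepaRG, 48 h exposure, top 100 uM, half-log 8-pt, 0.5% DMSO vehicle, duplicates. Readout: TaqMan qRT-PCR of CYP1A2 mRNA, housekeeping-normalized (ACTB/GAPDH/POLR2A). Gain/loss fit relative to DMSO baseline.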

Read-out in test [14]: cysteine-aspartic acid protease (CASP8), CASP8 (gene 841)
Put plainly: LTEA_HepaRG_CASP8: Life Technologies and Expression Analysis (LTEA) Assay for cysteine-aspartic acid protease (CASP8) using HepaRG (AID 2283480). An outline of the steps:
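CASP8 transcript measured by TaqMan qRT-PCR with ACTB/GAPDH/POLR2A normalization, after 48 h chemical exposure of HepaRG cells in serum-free induction medium. Eight concentrations, top 100 uM, half-log steps, 0.5% DMSO vehicle; fits in both directions versus DMSO.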

Read-out in test [15]: Cytochrome P450 (CYP2B6), CYP2B6 (gene 1555)
Put plainly: LTEA_HepaRG_CYP2B6: Life Technologies and Expression Analysis (LTEA) Assay for Cytochrome P450 (CYP2B6) using HepaRG (AID 2283481). An outline of the steps: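 Read-out is CYP2B6 mRNA by TaqMan qRT-PCR, normalized to three housekeeping genes and fitted bidirectionally against 0.5% DMSO baseline. Human HepaRG cells received test chemicals for 48 h, top concentration 100 uM, half-log dilutions.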

Read-out in test [16]: Cytochrome P450 2C19 (Homo sapiens) (UniProt P33261)
Put plainly: LTEA_HepaRG_CYP2C19: Life Technologies and Expression Analysis (LTEA) Assay for CYP2C19 using HepaRG (AID 2283482). An outline of the steps:
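HepaRG, 48 h chemical exposure, 8-pt half-log series from 100 uM in 0.5% DMSO, duplicates. Readout: CYP2C19 mRNA by TaqMan qRT-PCR, housekeeping-normalized. Bidirectional fit vs DMSO baseline; phenobarbital 1mM as induction control.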

Read-out in a further test: CYP2C8 (gene 1558)
Put plainly: LTEA_HepaRG_CYP2C8: Life Technologies and Expression Analysis (LTEA) Assay for CYP2C8 using HepaRG (AID 2283483). An outline of the steps: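 CYP2C8 expression measured by TaqMan qRT-PCR and normalized to three housekeeping genes. HepaRG cultures were treated for 48 h with an eight-point half-log series topping at 100 uM, vehicle 0.5% DMSO, duplicates; fitted both directions against DMSO.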

Apoptosis regulator Bcl-2 (Homo sapiens), sequence (P10415 whole entry, looked up): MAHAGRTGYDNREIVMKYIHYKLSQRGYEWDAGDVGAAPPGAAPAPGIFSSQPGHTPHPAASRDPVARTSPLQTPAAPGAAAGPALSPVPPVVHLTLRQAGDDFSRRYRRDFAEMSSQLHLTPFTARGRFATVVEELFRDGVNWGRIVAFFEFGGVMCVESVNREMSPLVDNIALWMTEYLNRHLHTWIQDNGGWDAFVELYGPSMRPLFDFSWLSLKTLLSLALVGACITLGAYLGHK
Broad substrate specificity ATP-binding cassette transporter ABCG2 (Homo sapiens), sequence (Q9UNQ0 whole entry, looked up): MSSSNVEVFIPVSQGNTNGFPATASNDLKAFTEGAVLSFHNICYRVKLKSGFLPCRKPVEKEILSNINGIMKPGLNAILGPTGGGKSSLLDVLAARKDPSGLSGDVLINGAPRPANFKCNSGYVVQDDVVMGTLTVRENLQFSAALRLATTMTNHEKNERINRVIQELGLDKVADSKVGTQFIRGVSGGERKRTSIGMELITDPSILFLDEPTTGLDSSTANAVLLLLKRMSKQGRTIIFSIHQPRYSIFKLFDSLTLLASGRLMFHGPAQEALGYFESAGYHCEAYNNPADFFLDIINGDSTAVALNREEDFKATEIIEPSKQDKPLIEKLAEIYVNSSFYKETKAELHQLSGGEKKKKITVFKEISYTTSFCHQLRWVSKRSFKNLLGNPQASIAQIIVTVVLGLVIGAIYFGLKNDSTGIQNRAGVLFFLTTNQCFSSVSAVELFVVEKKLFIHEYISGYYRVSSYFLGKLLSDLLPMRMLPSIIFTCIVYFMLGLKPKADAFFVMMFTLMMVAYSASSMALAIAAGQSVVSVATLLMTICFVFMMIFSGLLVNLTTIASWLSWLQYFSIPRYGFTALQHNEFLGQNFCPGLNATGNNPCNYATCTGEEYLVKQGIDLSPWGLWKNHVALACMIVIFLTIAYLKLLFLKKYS
Cytochrome P450 2C19 (Homo sapiens), sequence (P33261 whole entry, looked up): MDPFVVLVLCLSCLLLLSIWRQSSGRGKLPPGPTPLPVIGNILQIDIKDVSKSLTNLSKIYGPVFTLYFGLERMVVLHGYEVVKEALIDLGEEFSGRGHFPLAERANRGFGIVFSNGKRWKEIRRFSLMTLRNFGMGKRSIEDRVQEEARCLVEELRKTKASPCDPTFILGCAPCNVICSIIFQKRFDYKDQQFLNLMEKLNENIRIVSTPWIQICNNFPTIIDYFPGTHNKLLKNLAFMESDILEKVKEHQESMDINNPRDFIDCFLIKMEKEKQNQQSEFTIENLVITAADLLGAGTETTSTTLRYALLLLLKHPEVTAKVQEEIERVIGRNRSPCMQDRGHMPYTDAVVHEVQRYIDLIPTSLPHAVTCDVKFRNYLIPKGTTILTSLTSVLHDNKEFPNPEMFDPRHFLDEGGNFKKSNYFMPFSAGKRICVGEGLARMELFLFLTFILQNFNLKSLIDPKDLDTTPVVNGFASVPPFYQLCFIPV
Caspase-3 (Homo sapiens), sequence (P42574 whole entry, looked up): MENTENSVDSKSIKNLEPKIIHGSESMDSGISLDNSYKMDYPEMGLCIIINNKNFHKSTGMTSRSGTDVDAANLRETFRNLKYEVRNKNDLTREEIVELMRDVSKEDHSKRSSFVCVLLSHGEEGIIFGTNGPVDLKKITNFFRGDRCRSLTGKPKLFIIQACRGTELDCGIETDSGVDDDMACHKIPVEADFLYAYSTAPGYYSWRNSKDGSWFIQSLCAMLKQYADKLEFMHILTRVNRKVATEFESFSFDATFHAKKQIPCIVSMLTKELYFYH

As for `COC(=O)c1ccc(I)cc1S(=O)(=O)NC(=O)Nc1nc(C)nc(OC)n1`, the molecule was classed as inactive in test [1], in test [2], in [3], in test [4], in [5] and in test [6]. Further, the result (in test [7]; in [8]; in the test with BCL2L11 (gene 10018); in test [9]; in test [10]; in test [11]) was inactive. For the same molecule, the outcome (with Caspase-3 (Homo sapiens); in [12]; in test [14]; in [15]; in test [16]; with CYP2C8 (gene 1558)) was inactive. In addition, in [13], the AC50 was 50 µM (active).

Take `CCSC(=O)N(CC(C)C)CC(C)C`: the call in test [1], in test [2], in test [3], in test [4], in [5] and in test [6] was inactive. For the same molecule, the result (in test [7]; in test [8]; in the test with BCL2L11 (gene 10018); in test [9]; in test [10]; in test [11]) was inactive. Further, the molecule was classed as inactive (with Caspase-3 (Homo sapiens); in test [12]; in [13]; in test [15]; in test [16]; in the test with CYP2C8 (gene 1558)).

For the molecule `CCOC(=O)C(C)Oc1ccc(Oc2cnc3cc(Cl)ccc3n2)cc1` (stereo not given), the result in test [1], in test [2], in test [3], in test [4], in test [5] and in test [6] was inactive. For the same molecule, the molecule was called inactive (in test [7]; in test [8]; with BCL2L11 (gene 10018); in test [9]; in [10]; in the test with Caspase-3 (Homo sapiens)). In addition, the result (in test [12]; in test [14]; in [15]; with CYP2C8 (gene 1558)) was inactive. Moreover, the AC50 is 19.2 µM (active) in [13] and 1.24 µM (active) in [16].

Broadly, the AC50 is the concentration at which the activity in the assay is half-maximal.

Source of the values: PubChem BioAssay (EPA / NIEHS).
